± gives the standard deviation.

The test system of the assay is MILI (PIWIL2) piRISC loaded with piRNA #1 (26 nt). The assay can be described thus: pre-steady-state target cleavage rate (min^-1); guide: piRNA #1 5'p-UGAGGUAGUAGGUUGUAUAGUAUCCA; MIWI and MILI are mouse PIWI proteins and EfPiwi is from a freshwater sponge; tags in brackets are library labels; higher = faster piRNA-guided slicing of the target. To be noted: auxiliary factor: 500 nM mouse GTSF1. In short, it runs like this:
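Cleave-'n-Seq used a transcribed, DNA-blocked target RNA library at 0.1 nM and active affinity-purified piRISC with one synthetic guide at 1 nM, with or without 500 nM GTSF1 partner protein, in HEPES–potassium acetate buffer at 33 °C for 0–8 or 0–960 min. Uncleaved targets were sequenced and normalised to depth and to weakly complementary targets, and three trials were pooled with k3 capped at 0.0001 min^-1. The pre-steady-state cleavage rate was estimated by a burst-and-steady-state fit.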
For GGAGACGAUACAAUACAACCUUCUACCUCA, the “pre-steady-state target cleavage rate” value stood at 0.0137 ± 0.0038.

Turning to GGAGACCUAUGUAUACAACCCACUACCUCA, the “pre-steady-state target cleavage rate” value turned out to be 0.0101 ± 0.0034. Then GGAGACCUAUGAUAUGAACCUACAACGUCA, with less than 0.0001; and GGAGAGGAUUCAAUACAACCUACUACCUCA, with 0.132 ± 0.01; and GGAGACCUUACUAUACAACCUUCAACCUCA, with 0.00437 ± 0.003.

For GGAGACCUAUGAAUACAAACUACUACCUCA, the “pre-steady-state target cleavage rate” value was 0.0186 ± 0.0035.

As to GGAGACCUAACUAUUCAACCUACUUCCUCA, the “pre-steady-state target cleavage rate” value was 0.0529 ± 0.018.

On to GGAGACCUUACUAUACAACCUAACUACCUCA, for which the “pre-steady-state target cleavage rate” value turned out to be 0.0162 ± 0.0034. As to GGAGACCUAUCUAUACAUCCUACUUCCUCA, the “pre-steady-state target cleavage rate” value worked out at 0.107 ± 0.019. Regarding GGAGACCUUACUAUUCUACCUACUACCUCA, the “pre-steady-state target cleavage rate” value amounted to 0.124 ± 0.0096. Then GGAGAGGAUUCUAUAGAACCUACUACCUCA, with 0.157 ± 0.011; and GGAGACCUAUCUAUACUAGCUACUACCUCA, with 0.0865 ± 0.011. Then GGAGACCUAUGAUUACAACCUUCUACCUCA, with 0.00235 ± 0.0023; and GGAGUGGAUACUUUACAACCUUCUACCUCA, with 0.0065 ± 0.0017. Under GGAGACCUUACUAUACUACCUACUACCUGA stands 0.105 ± 0.014. As to GGAGACCUAUGUAUACAUCCUACUACCUCA, the “pre-steady-state target cleavage rate” value stood at 0.124 ± 0.012. Regarding GGAGACCUAUCUAUACUACGUACUACCUCA, the “pre-steady-state target cleavage rate” value was 0.013 ± 0.0024. Consider “GGAGACCUAUGAUAACAACCUACAUGGAGA [g8:g16:cont:t1A]”, for which the “pre-steady-state target cleavage rate” value was less than 0.0001. Take GGAGACCUAUGAUUACAACCUACUACCUUCA: the “pre-steady-state target cleavage rate” value is 0.00664 ± 0.0022. “GGAGACCUAUGUAUACAUGGAUGAUGGAGA [g14:g19:cont:t1A]”: the “pre-steady-state target cleavage rate” value was less than 0.0001. Regarding GGAGACCUAAGUAUACAACCUACUACCUGA, the “pre-steady-state target cleavage rate” value stood at 0.0424 ± 0.0093.

For the sequence GGAGAGGAUACUAUAGAACGUACUACCUCA, the “pre-steady-state target cleavage rate” value was found to be 0.00602 ± 0.0021. With GGAGACCUAUGUUUACAACCUACUUCCUCA, the “pre-steady-state target cleavage rate” value came out at 0.0114 ± 0.0056. Regarding GGAGACCUAUGAAUACAACCUACUACCUCCA, the “pre-steady-state target cleavage rate” value amounted to 0.0129 ± 0.0043. For GGAGACCUAUGAUAUCAACCUACAACCUCA, the “pre-steady-state target cleavage rate” value worked out at 0.00288 ± 0.0026.

GGAGACCUAACUAUACAAGCUACUAGCUCA: the “pre-steady-state target cleavage rate” value stood at 0.159 ± 0.042. For GGAGACCUUACUAAACAACCUACUACGUCA, the “pre-steady-state target cleavage rate” value was found to be 0.0571 ± 0.01.

With GGAGACCUAACUAUUCAACCUACUAGCUCA, the “pre-steady-state target cleavage rate” value is 0.089 ± 0.024. Under GGAGACCUUACUAUACAACCUUCUACCACA stands 0.00842 ± 0.0039; under GGAGACCUAUGAUUACAACCUACUACUCUCA, 0.00541 ± 0.0034. Then GGAGACCAUUCUAUACAAGCUACUACCUCA, with 0.254 ± 0.018. As to GGAGACCUAACUAUACAACCUACUGACCUCA, the “pre-steady-state target cleavage rate” value is 0.163 ± 0.04. Under GGAGACCUAACUAUACAACCUAUCUACCUCA stands 0.11 ± 0.024; under “GGAGACCUAUGAUAUGAACCUAGAUGGAGA [g9:g14:cont:t1A]”, less than 0.0001; under GGAGACCUAACAAUAGAACCUACUACCUCA, 0.0656 ± 0.012. Under GGAGACCUAUGAUUACAAACUACUACCUCA stands 0.0225 ± 0.0059. On to GGAGACCUAUGAUAACAACCUACUACUUCA, for which the “pre-steady-state target cleavage rate” value was found to be 0.00299 ± 0.0028. As to GGAGACCUAUGAUAUCAUGCUACUACCUCA, the “pre-steady-state target cleavage rate” value is less than 0.0001.

Regarding GGAGACCUAUCUAUACAAGCUAGUACCUCA, the “pre-steady-state target cleavage rate” value turned out to be 0.107 ± 0.017. Then GGAGACCUUACAAUACAACCUACUACCUGA, with 0.0872 ± 0.013.

Values taken from the supplement of paper PMC10338343.
